Results: ChEMBL document CHEMBL3988442, “University of Dundee, Small-Polar-MMV Screening Library” (2021)
For part of these data: Entries with a potency or affinity are not part of this list.

Key:
Set-up in all cases: scale not given: direction of the effect not stated beside the values
[1] = biological target: Protein translocase subunit SecA (Escherichia coli (strain K12)) (UniProt P10408); experiment: Assay to Identify E. coli SecA ATPase Inhibitors; type: functional; settings: 30 µM
[2] = biological target: T1, Ubiquitin-activating enzyme e1, putative (Leishmania donovani (strain BPK282A1)) (UniProt E9BSI1); experiment: Leishmania donovani Ubiquitin Activating Enzyme (LdE1); type: functional; settings: 30 µM
T1 sequence (whole entry): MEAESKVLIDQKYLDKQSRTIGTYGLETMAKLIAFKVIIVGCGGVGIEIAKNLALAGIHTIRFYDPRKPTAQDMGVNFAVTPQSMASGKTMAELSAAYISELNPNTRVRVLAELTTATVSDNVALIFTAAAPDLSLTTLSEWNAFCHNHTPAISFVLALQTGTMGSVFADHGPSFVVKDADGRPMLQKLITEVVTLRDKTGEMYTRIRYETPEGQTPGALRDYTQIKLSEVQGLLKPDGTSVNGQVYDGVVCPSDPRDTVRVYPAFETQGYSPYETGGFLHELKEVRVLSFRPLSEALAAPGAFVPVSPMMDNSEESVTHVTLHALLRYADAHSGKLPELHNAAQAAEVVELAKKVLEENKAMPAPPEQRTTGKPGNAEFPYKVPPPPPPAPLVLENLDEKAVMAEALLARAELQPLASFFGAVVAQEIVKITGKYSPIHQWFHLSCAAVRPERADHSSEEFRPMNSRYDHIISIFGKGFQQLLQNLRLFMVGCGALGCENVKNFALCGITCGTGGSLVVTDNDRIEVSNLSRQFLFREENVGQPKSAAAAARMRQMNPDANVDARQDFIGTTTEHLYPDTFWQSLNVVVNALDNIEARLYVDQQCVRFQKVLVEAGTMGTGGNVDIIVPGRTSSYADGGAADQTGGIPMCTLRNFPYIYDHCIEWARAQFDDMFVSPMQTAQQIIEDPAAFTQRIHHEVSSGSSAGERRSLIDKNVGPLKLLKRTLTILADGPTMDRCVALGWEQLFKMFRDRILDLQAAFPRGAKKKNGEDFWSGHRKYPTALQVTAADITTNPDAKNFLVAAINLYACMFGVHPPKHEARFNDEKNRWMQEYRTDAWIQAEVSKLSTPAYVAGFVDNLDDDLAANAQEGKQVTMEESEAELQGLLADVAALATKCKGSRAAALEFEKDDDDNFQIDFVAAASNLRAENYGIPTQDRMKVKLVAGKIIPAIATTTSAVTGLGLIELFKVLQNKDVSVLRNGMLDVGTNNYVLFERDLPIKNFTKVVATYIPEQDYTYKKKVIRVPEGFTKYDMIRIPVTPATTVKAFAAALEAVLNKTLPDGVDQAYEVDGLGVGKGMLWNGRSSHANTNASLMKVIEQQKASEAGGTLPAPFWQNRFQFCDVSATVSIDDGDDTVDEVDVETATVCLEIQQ

[3] = biological target: Sialic acid-binding Ig-like lectin 9 (Homo sapiens) (UniProt Q9Y336); experiment: Hs-Siglec9 ALPHAscreen SOP 20170721; settings: 10 µM
Chain of Sialic acid-binding Ig-like lectin 9 (Homo sapiens) (Q9Y336 whole entry): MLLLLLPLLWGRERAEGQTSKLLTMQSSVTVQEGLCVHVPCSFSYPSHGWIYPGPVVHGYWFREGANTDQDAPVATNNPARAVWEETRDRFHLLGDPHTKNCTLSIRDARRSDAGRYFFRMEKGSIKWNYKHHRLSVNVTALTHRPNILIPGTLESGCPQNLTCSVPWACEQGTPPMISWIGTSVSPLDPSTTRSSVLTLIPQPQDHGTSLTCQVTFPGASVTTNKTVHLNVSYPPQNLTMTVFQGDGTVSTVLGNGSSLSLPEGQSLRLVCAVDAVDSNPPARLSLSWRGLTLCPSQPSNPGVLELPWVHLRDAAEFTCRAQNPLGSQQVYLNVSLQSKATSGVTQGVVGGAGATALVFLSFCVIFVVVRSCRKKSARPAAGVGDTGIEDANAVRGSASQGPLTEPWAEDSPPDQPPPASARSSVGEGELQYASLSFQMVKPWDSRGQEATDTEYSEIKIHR

Trypanosoma cruzi = experiment: Trypanosoma cruzi phosphomannomutase and mannose-1-phosphate guanylyltransferase assay; type: functional; settings: 10 µM
[4] = biological target: T2, Arginase-2, mitochondrial (Homo sapiens) (UniProt P78540); experiment: in vitro enzyme assay to detect the production of urea directly proportional to the activity of Arginase II; type: functional; settings: 33.3 µM; further: in the data most compounds retested in dose-response had high values
T2 sequence (whole entry): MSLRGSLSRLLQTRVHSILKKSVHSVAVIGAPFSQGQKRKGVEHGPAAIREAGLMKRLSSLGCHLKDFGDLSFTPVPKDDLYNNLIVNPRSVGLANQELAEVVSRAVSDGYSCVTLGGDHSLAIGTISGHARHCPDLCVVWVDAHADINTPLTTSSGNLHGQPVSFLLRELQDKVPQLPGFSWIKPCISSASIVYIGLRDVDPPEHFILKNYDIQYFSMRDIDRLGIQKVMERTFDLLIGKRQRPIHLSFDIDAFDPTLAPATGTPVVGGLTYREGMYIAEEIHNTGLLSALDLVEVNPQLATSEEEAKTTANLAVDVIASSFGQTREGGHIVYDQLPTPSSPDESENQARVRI

[5] = biological target: T3, Proteasome subunit beta (Trypanosoma cruzi) (UniProt O96673); experiment: Trypanosoma cruzi proteasome chymotrypsin-like activity (TcProtChymo) assay.; further: in the data most compounds retested in dose-response had high values; type: functional; settings: 9.37 µM
T3 sequence (whole entry): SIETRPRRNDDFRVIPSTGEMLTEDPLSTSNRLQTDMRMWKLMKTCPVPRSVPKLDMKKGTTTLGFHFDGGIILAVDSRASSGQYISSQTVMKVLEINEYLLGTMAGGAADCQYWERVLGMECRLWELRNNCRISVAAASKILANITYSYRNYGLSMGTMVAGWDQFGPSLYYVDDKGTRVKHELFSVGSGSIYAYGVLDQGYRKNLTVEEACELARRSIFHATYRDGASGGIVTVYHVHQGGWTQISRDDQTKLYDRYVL

Homo sapiens = species: Homo sapiens; experiment: To identify inhibition of the IFN signalling (Jak-Stat) pathway via expression of an eGFP reporter gene under the control of an IFN-stimulated response element (ISRE) containing MxA promoter.; type: functional; settings: 30 µM
[6] = biological target: T4, Tyrosyl-tRNA synthetase, putative (Trypanosoma cruzi (strain CL Brener)) (UniProt Q4DSP6); experiment: Trypanosoma cruzi tyrosyl tRNA synthetase (TcYRS) _High Tyrosine SOP; type: functional; settings: 30 µM; further: in the data most compounds retested in dose-response had high values
T4 sequence (whole entry): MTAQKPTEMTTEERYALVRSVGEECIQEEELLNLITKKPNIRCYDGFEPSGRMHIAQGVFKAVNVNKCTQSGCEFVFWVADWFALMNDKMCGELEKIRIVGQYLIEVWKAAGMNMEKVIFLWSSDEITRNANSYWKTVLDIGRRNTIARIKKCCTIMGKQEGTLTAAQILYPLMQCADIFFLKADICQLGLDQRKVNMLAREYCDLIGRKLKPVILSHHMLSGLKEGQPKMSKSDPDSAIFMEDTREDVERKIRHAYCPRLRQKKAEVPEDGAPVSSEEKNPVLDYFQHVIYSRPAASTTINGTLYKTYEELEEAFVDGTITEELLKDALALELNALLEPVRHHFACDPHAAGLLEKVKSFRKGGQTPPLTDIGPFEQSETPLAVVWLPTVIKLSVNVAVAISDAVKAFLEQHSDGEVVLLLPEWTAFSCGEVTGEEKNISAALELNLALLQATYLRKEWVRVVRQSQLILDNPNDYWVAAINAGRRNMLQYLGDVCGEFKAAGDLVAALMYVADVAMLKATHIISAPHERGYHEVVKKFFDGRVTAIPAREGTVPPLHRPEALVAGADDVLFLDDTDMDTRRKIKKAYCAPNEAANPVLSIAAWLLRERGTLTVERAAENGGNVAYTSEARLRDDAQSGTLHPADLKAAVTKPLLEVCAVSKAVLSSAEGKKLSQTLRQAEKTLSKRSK

[7] = biological target: T4, Tyrosyl-tRNA synthetase, putative (Trypanosoma cruzi (strain CL Brener)); experiment: Trypanosoma cruzi tyrosyl tRNA synthetase (TcYRS) SOP; type: functional; settings: 30 µM
[8] = biological target: Chromo domain-containing protein 1 (Saccharomyces cerevisiae (strain ATCC 204508 / S288c) (Baker's yeast)) (UniProt P32657); experiment: ScCHD-1 Enzyme Inhibition Assay; type: functional; settings: 30 µM; further: in the data most compounds retested in dose-response had high values
Chain of Chromo domain-containing protein 1 (Saccharomyces cerevisiae (strain ATCC 204508 / S288c) (Baker's yeast)) (P32657 whole entry, the tested form may be a part): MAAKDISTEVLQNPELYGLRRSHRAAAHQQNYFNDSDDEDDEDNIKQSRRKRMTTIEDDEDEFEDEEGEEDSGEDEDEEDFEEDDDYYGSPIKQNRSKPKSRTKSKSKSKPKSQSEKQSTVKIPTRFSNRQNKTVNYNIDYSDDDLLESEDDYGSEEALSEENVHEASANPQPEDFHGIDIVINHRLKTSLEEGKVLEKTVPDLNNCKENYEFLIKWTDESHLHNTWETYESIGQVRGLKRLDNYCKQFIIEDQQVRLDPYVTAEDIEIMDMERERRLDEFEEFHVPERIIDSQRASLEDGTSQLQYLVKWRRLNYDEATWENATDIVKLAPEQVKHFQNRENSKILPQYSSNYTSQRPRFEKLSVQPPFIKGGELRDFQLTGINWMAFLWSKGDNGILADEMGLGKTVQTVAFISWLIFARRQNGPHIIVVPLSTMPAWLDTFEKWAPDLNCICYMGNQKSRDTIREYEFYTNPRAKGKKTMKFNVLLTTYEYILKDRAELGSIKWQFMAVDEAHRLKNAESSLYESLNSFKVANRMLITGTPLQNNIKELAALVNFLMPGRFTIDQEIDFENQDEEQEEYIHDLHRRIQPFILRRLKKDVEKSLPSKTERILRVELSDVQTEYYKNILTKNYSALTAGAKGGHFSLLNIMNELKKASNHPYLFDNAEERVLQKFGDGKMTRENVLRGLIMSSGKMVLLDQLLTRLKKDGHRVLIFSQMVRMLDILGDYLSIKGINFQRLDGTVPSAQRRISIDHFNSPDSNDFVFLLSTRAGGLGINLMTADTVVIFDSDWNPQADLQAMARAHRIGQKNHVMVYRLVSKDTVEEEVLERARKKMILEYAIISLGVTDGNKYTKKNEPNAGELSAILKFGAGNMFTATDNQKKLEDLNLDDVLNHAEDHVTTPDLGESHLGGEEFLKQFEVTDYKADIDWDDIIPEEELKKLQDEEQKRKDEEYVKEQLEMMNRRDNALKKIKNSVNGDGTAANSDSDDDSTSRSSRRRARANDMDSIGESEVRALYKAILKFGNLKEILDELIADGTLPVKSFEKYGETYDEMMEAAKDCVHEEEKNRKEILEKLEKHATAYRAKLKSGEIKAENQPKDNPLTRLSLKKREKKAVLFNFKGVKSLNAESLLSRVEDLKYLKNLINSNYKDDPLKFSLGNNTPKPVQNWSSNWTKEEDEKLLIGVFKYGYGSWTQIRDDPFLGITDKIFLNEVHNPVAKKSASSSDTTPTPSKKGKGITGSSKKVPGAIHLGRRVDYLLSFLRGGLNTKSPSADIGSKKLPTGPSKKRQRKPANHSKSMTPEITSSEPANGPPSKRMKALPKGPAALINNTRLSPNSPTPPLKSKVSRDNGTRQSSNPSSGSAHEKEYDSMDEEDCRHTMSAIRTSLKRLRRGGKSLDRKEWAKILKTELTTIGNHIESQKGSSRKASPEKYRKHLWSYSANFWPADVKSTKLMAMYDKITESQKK

Chain of Protein translocase subunit SecA (Escherichia coli (strain K12)) (P10408 whole entry): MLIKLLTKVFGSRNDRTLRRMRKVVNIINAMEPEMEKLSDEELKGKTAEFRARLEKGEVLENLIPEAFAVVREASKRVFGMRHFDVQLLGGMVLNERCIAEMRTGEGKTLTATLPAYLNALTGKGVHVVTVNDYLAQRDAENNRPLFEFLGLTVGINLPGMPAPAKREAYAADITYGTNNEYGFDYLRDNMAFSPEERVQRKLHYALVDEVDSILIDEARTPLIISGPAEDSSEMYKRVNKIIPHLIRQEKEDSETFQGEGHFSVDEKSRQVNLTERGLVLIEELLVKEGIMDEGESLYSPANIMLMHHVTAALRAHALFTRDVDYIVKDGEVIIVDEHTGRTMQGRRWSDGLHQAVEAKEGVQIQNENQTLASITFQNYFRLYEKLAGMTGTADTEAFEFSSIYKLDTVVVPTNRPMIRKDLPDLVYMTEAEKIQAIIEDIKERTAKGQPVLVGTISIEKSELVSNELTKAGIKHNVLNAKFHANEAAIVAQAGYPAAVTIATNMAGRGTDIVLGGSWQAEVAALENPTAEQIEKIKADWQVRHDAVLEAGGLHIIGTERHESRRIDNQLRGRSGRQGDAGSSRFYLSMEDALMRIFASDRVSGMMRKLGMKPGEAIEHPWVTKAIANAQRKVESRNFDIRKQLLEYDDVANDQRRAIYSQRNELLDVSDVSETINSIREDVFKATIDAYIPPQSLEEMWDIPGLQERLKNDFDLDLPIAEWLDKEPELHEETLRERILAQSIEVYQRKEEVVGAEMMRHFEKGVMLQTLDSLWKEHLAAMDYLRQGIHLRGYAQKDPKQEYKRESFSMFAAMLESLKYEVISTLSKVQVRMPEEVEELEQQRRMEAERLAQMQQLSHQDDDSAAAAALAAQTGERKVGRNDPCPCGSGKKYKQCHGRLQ

| Compound | Percent Effect [1] | Percent Effect [2] | Percent Effect [3] | Percent Effect (Trypanosoma cruzi) | Percent Effect [4] | Percent Effect [5] | Percent Effect (Homo sapiens) | Percent Effect [6] | Percent Effect [7] | Percent Effect [8] |
| --- | --- | --- | --- | --- | --- | --- | --- | --- | --- | --- |
| COCCN1C(=O)CCC12CCN(C(=O)NC(C)C)CC2 | -5.46% | 3.9% | -2.04% | -0.938% | -0.457% | -2.66% | 19.9% | 1.93% | -10% | -3.15% |
| Cc1nc(C2CCN(C(=O)CO)CC2)cc(N2CCOCC2)n1 | -2.95% | 8.11% | 8.92% | 8.05% | 22% | 8.22% | -12.6% | 6.92% | 17.1% | 0.691% |
| COC[C@@H]1CC[C@H]2[C@H](CCN2S(=O)(=O)c2ccc(F)cc2)O1 | -2.35% | 6.49% | -4.91% | -3.02% | -0.405% | 12.1% | 11.2% | 4.74% | 7.69% | -2.82% |
| CC(O)CNC(=O)NCc1cccnc1OC1CCCC1 (stereo not given) | -1.77% | 13.3% | -3.55% | -3.21% | 7.54% | 2.63% | 10.2% | 6.84% | 2.56% | -11.2% |
| O=C1CC2(CCCCN2C(=O)c2ccsc2)CN1CC1CC1 (stereo not given) | -4.46% | 11.7% | 1.96% | 2.44% | 4.57% | 0.429% | -8.36% | 8.7% | 15% | -4.62% |
| CC(C)NC(=O)N1C[C@H]2C[C@H](C(=O)NCc3ccccc3)[C@@H](C1)O2 | -5.17% | -103% | -0.747% | -5.16% | -5.67% | 8.74% | 8.32% | 3.68% | 7.69% | 3.3% |
| CCCn1nc2c(cc1=O)CN(CC(=O)Nc1nnc(C)s1)CC2 | -7.9% | 13% | 10.3% | -3.92% | 3.07% | 11.8% | 1.49% | 2.94% | 9.41% | -8.62% |
| COCCO[C@H]1CCN(C(=O)c2cc(C)on2)[C@H]1Cc1ccccc1 | -2.31% | 11.7% | 3.34% | -1.88% | -0.913% | 7.47% | 18.8% | 7.73% | 10% | -5.82% |
| CN(C)C(=O)CN1C(=O)CCC12CCN(Cc1ccc(F)cc1)CC2 | -1.87% | 22.1% | -5.35% | 0.188% | 3.2% | 18.1% | 14% | 9.66% | 15% | -11.4% |
| CC(=O)N(Cc1noc(C)n1)C1CCN(CCOc2ccccc2)C1 (stereo not given) | -2.68% | 13% | 0.712% | -1.68% | -0.615% | 17.9% | -1.33% | 7.84% | 21.2% | -7.28% |
| Cc1cc(NCc2cc3n(n2)CCCN(C(=O)N(C)C)C3)ncn1 | -14.3% | 2.7% | 3.53% | -1.84% | 1.05% | 3.42% | 4.33% | 1.6% | 4.88% | 0.382% |
| O=C(NCCCN1CCc2ccccc2C1)c1cccnc1O | -1.75% | 10.7% | 3.3% | -0.803% | 2.22% | 2.8% | 4.99% | 2.63% | 10.3% | -11.3% |
